Test results published in PubChem BioAssay (NCI).
This is part of a sample that, as a whole, favours compounds with a hit. Of some 79,000 tested, about 15% had one in any assay. Active and inactive are the calls of the source. Cut-off read from the data, not from the text of the source: active = growth inhibition above about 70%; inactive = the rest.

Experiments:
[1] = NCI Yeast Anticancer Drug Screen. Data for the wt1 strain (AID 149);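 note: 0% = growth of vehicle-treated wt1 cultures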; conditions: S. cerevisiae wt1 strain (SPY 50644) growth inhibition, stronger effect = higher value
Procedure, shortened: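 Yeast wt1 strain exposed to compounds; growth inhibition measured relative to vehicle-treated controls.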

[2] = NCI Yeast Anticancer Drug Screen. Data for the rad50EPP+ strain (AID 151);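 note: 0% = growth of vehicle-treated control cultures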; conditions: S. cerevisiae rad50 mutant strain, stronger effect = higher value
Procedure, shortened: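 In this screen, rad50EPP+ yeast were exposed to compounds. Growth inhibition was scored against vehicle-treated controls.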

[3] = NCI Yeast Anticancer Drug Screen. Data for the rad50 strain (AID 155);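 note: 0% = growth of vehicle-only cultures of the same strain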; conditions: S. cerevisiae rad50 strain growth inhibition, stronger effect = higher value
Procedure, shortened: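 Yeast carrying a defined DNA repair defect were exposed to test compounds, and growth was compared with vehicle-treated controls to give percent inhibition.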

[4] = NCI Yeast Anticancer Drug Screen. Data for the mec2-1 strain (AID 157); conditions: S. cerevisiae mec2-1 strain, stronger effect = higher value
Procedure, shortened: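 Vehicle-treated cultures served as reference for growth inhibition of compound-exposed mec2-1 yeast.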

[5] = NCI Yeast Anticancer Drug Screen. Data for the rad14 strain (AID 159);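 note: 0% = growth of vehicle-treated control cultures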; conditions: S. cerevisiae rad14 strain growth inhibition, stronger effect = higher value
Procedure, shortened: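 Yeast cells carrying a defined DNA-repair defect were exposed to compounds, and growth inhibition was calculated relative to vehicle-treated control cultures.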

[6] = NCI Yeast Anticancer Drug Screen. Data for the sgs1 mgt1 strain (AID 161);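 note: 0% = growth of cultures given vehicle only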; conditions: S. cerevisiae sgs1 mgt1 strain, stronger effect = higher value
Procedure, shortened: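 Inhibition of yeast growth, normalised to vehicle-treated controls, is reported for a strain bearing genetic alterations in DNA damage repair.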

[7] = NCI Yeast Anticancer Drug Screen. Data for the CLN2oe strain (AID 163);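 note: 0% = growth of vehicle-only control cultures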; conditions: S. cerevisiae CLN2oe strain, stronger effect = higher value
Procedure, shortened: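 Inhibition relative to vehicle-treated yeast is reported. Cells: strain with genetic alteration in cell-cycle control, grown with compound.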

[8] = NCI Yeast Anticancer Drug Screen. Data for the cln2 rad14 strain (AID 165);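 note: 0% = growth equal to vehicle treated cultures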; conditions: S. cerevisiae cln2 rad14 strain, stronger effect = higher value
Procedure, shortened: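 Each compound was tested on cln2 rad14 yeast. Inhibition of growth was calculated against vehicle-exposed controls.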

[9] = NCI Yeast Anticancer Drug Screen. Data for the bub3 strain (AID 167); conditions: S. cerevisiae bub3 mutant strain, stronger effect = higher value
Procedure, shortened: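 Compounds were applied to a genetically altered yeast strain carrying a cell-cycle control defect. Growth inhibition was scored against vehicle-treated controls.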

[10] = NCI Yeast Anticancer Drug Screen. Data for the wt2 strain (AID 169);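 note: 0% = growth of vehicle-treated yeast cultures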; conditions: S. cerevisiae wt2 strain growth inhibition, stronger effect = higher value
Procedure, shortened: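 Inhibition of yeast growth was determined after compound treatment, normalised to controls receiving only vehicle.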

[11] = NCI Yeast Anticancer Drug Screen. Data for the mlh1 strain (AID 171);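 note: 0% = growth of vehicle-treated control cultures of the same strain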; conditions: S. cerevisiae mlh1 strain growth inhibition, stronger effect = higher value
Procedure, shortened: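 Vehicle-normalised growth inhibition of a repair- or checkpoint-altered yeast strain following compound treatment.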

[12] = NCI Yeast Anticancer Drug Screen. Data for the sgs1 strain (AID 173);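 note: 0% = growth of vehicle-only control cultures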; conditions: S. cerevisiae sgs1 mutant, stronger effect = higher value
Procedure, shortened: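 Screen format: yeast with repair or checkpoint alterations, compound exposure, growth read relative to vehicle.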

[13] = NCI Yeast Anticancer Drug Screen. Data for the mlh1 rad18 strain (AID 175); conditions: S. cerevisiae mlh1 rad18 strain growth inhibition, stronger effect = higher value
Procedure, shortened: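 Vehicle-treated cultures served as the reference for growth inhibition in a yeast strain carrying DNA damage repair alterations exposed to each compound.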

[14] = at 5.0 µM (retest, dose inferred, filed as 0.5)
[15] = at 50.0 µM (retest, dose inferred, filed as 5.0)

Measured: growth inhibition

CN1CCN(c2ccc3nc(-c4ccc5nc(-c6ccc(O)cc6)[nH]c5c4)[nH]c3c2)CC1
inactive: [1]; at 1.2 µM 3% | [1]; at 3.7 µM 5% | [2]; at 1.2 µM -7% | [2]; at 3.7 µM -12% | [3]; at 1.2 µM 6% | [3]; at 3.7 µM 13% | [4]; at 1.2 µM -4% | [4]; at 3.7 µM -17% | [4]; [14] 63% | [5]; at 1.2 µM -16% | [5]; at 3.7 µM -16% | [6]; [14] 43% | [7]; at 1.2 µM 9% | [7]; at 3.7 µM 6% | [8]; [14] 45% | [9]; at 1.2 µM -10% | [9]; at 3.7 µM -1% | [10]; at 1.2 µM -17% | [10]; at 3.7 µM -27% | [11]; at 1.2 µM -10% | [11]; at 3.7 µM -15% | [12]; at 1.2 µM -5% | [12]; at 3.7 µM 2%
active: [1]; at 11.0 µM 98% | [1]; at 33.0 µM 98% | [1]; at 100.0 µM 97% | [2]; at 11.0 µM 83% | [2]; at 33.0 µM 97% | [2]; at 100.0 µM 97% | [3]; [14] 88% | [3]; at 11.0 µM 98% | [3]; at 33.0 µM 98% | [3]; [15] 99% | [3]; at 50.0 µM 99% | [3]; at 100.0 µM 98% | [4]; at 11.0 µM 97% | [4]; at 33.0 µM 97% | [4]; [15] 99% | [4]; at 50.0 µM 99% | [4]; at 100.0 µM 97% | [5]; at 11.0 µM 97% | [5]; at 33.0 µM 97% | [5]; at 100.0 µM 97% | [6]; [15] 99% | [6]; at 50.0 µM 99.2% | [7]; at 11.0 µM 97% | [7]; at 33.0 µM 98% | [7]; at 100.0 µM 98% | [8]; [15] 99% | [8]; at 50.0 µM 97.8% | [9]; [14] 84% | [9]; at 11.0 µM 97% | [9]; at 33.0 µM 98% | [9]; [15] 99% | [9]; at 50.0 µM 99.2% | [9]; at 100.0 µM 97% | [10]; at 11.0 µM 97% | [10]; at 33.0 µM 98% | [10]; at 100.0 µM 98% | [11]; at 11.0 µM 98% | [11]; at 33.0 µM 97% | [11]; at 100.0 µM 97% | [12]; at 11.0 µM 98% | [12]; at 33.0 µM 98% | [12]; at 100.0 µM 97% | [13]; [14] 71% | [13]; [15] 99% | [13]; at 50.0 µM 99.2%
